Structures are written as SMILES.

The test system of the first assay is Plasmodium falciparum NF54/iGP1_RE9H ulg8 stage V gametocytes. Briefly: gametocyte viability (luciferase signal relative to DMSO control) (% of DMSO control); higher = less gametocytocidal activity, active = 50 or less. The conditions noted are these: concentration: 1 µM; exposure time: 72 h. Summed up: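 Viability was calculated relative to the mean of DMSO vehicle wells on each plate. Day-12 stage V gametocytes of line NF54/iGP1_RE9Hulg8 (~2.5% gametocytemia, 3% hematocrit, 0.5% Albumax II medium) were exposed in 96-well plates to compounds at final 10 µM or 1 µM, one well each, for 72 h at 37 °C. Luminescence was then read on an IVIS Lumina II after D-luciferin addition.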
For `CCN1CCN(C(=O)Cc2ccc(Nc3ncc(F)c(Nc4ccc(C(=O)Nc5ccccc5Cl)cc4)n3)cc2)CC1` [Aurora A Inhibitor I], the gametocyte viability was 110 (inactive).

Regarding `N#CC(C#N)=Cc1cc(O)c(O)c(O)c1`, the gametocyte viability is 104 (inactive).

Consider `OC[C@H]1O[C@@H](n2cnc3cc(Cl)c(Cl)cc32)[C@H](O)[C@@H]1O` [5,6-dichloro-1-β-D-ribofuranosylbenzimidazole], for which the gametocyte viability was 112 (inactive).

For the compound `N#CC(C#N)=Cc1cc(O)c(O)c([N+](=O)[O-])c1`, the gametocyte viability was 103 (inactive).

In the case of `C/C(O)=C(\C#N)C(=O)Nc1cc(Br)ccc1Br`, the gametocyte viability is 110 (inactive).

In the case of `CC(=O)c1c(O)c(C)c(O)c(Cc2c(O)c3c(c(C(=O)/C=C/c4ccccc4)c2O)OC(C)(C)C=C3)c1O` [Rottlerin], the gametocyte viability was 100 (inactive).

As for `N#CC(C#N)=Cc1ccc(O)c(O)c1`, the gametocyte viability was 99 (inactive).

With `CN[C@@H]1C[C@H]2O[C@@](C)([C@@H]1OC)n1c3ccccc3c3c4c(c5c6ccccc6n2c5c31)C(=O)NC4` [Staurosporine], the gametocyte viability is 110 (inactive).

On to `CC1=C(O)C(=O)[C@@H]2O[C@@H]2C1=O` [Terreic acid], for which the gametocyte viability was 98.4 (inactive).

In the case of `N#CC(C#N)=Cc1ccc([N+](=O)[O-])c(O)c1`, the gametocyte viability was 107 (inactive).

In the case of `O=c1[nH]c2ccc(Cl)cc2c(N[C@@H]2CN3CCC2CC3)c1-c1nc2ccccc2[nH]1`, the gametocyte viability was 112 (inactive).

As to `N#C/C(=C\c1ccc(O)c(O)c1)C(N)=S`, the gametocyte viability was 101 (inactive).

As for `Cn1cc(C2=C(c3cn(C4CCN(Cc5ccccn5)CC4)c4ccccc34)C(=O)NC2=O)c2ccccc21`, the gametocyte viability is 100 (inactive).

In the case of `Cc1ccccc1-n1c(Cn2cnc3c(N)ncnc32)nc2cccc(C)c2c1=O`, the gametocyte viability is 101 (inactive).

On to `Cc1ccccc1-n1c(Cn2ncc3c(N)ncnc32)nc2cccc(C)c2c1=O`, for which the gametocyte viability is 94.7 (inactive).

Take `COC[C@H]1OC(=O)c2coc3c2[C@@]1(C)C1=C(C3=O)[C@@H]2CCC(=O)[C@@]2(C)C[C@H]1OC(C)=O` [Wortmannin]: the gametocyte viability is 91.8 (inactive).

As to `CC(C)(C)c1cc(C=C(C#N)C#N)cc(C(C)(C)C)c1O`, the gametocyte viability is 101 (inactive).

The assay is the same for the next values; noted with them: concentration: 10 µM; exposure time: 72 h.
For `CCN1CCN(C(=O)Cc2ccc(Nc3ncc(F)c(Nc4ccc(C(=O)Nc5ccccc5Cl)cc4)n3)cc2)CC1` [Aurora A Inhibitor I], the gametocyte viability is 82.7 (inactive).

On to `N#CC(C#N)=Cc1cc(O)c(O)c(O)c1`, for which the gametocyte viability was 97.9 (inactive).

On to `OC[C@H]1O[C@@H](n2cnc3cc(Cl)c(Cl)cc32)[C@H](O)[C@@H]1O` [5,6-dichloro-1-β-D-ribofuranosylbenzimidazole], for which the gametocyte viability was 119 (inactive).

Turning to `N#CC(C#N)=Cc1cc(O)c(O)c([N+](=O)[O-])c1`, the gametocyte viability is 101 (inactive).

As to `C/C(O)=C(\C#N)C(=O)Nc1cc(Br)ccc1Br`, the gametocyte viability is 101 (inactive).

For `CC(=O)c1c(O)c(C)c(O)c(Cc2c(O)c3c(c(C(=O)/C=C/c4ccccc4)c2O)OC(C)(C)C=C3)c1O` [Rottlerin], the gametocyte viability is 96.9 (inactive).

For the compound `N#CC(C#N)=Cc1ccc(O)c(O)c1`, the gametocyte viability was 104 (inactive).

On to `CN[C@@H]1C[C@H]2O[C@@](C)([C@@H]1OC)n1c3ccccc3c3c4c(c5c6ccccc6n2c5c31)C(=O)NC4` [Staurosporine], for which the gametocyte viability is 27.1 (active).

Regarding `CC1=C(O)C(=O)[C@@H]2O[C@@H]2C1=O` [Terreic acid], the gametocyte viability is 64.8 (inactive).

Consider `N#CC(C#N)=Cc1ccc([N+](=O)[O-])c(O)c1`, for which the gametocyte viability was 102 (inactive).

For `O=c1[nH]c2ccc(Cl)cc2c(N[C@@H]2CN3CCC2CC3)c1-c1nc2ccccc2[nH]1`, the gametocyte viability was 120 (inactive).

As for `N#C/C(=C\c1ccc(O)c(O)c1)C(N)=S`, the gametocyte viability was 101 (inactive).

As to `Cn1cc(C2=C(c3cn(C4CCN(Cc5ccccn5)CC4)c4ccccc34)C(=O)NC2=O)c2ccccc21`, the gametocyte viability was 109 (inactive).

Take `Cc1ccccc1-n1c(Cn2cnc3c(N)ncnc32)nc2cccc(C)c2c1=O`: the gametocyte viability is 96.9 (inactive).

As for `Cc1ccccc1-n1c(Cn2ncc3c(N)ncnc32)nc2cccc(C)c2c1=O`, the gametocyte viability is 104 (inactive).

Consider `COC[C@H]1OC(=O)c2coc3c2[C@@]1(C)C1=C(C3=O)[C@@H]2CCC(=O)[C@@]2(C)C[C@H]1OC(C)=O` [Wortmannin], for which the gametocyte viability was 89.3 (inactive).

`CC(C)(C)c1cc(C=C(C#N)C#N)cc(C(C)(C)C)c1O`: the gametocyte viability was 110 (inactive).

The record behind these values is the supplement of paper PMC12297408.
